# Compound activity from PubChem BioAssay.
# This is a sample that favours compounds with a hit; in the whole collection about 4.2% have one here.
# D1 potentiator = enhances dopamine response at the human D1 receptor | 360,000 tested, 0.036% active | potentiation, % at 10 µM | P21728 | HEK293 TREx D1 cells, calcium flux, dopamine EC20 potentiation; in the data active = potentiation above about 30%; note: 0% is about no effect
# D1 ag = agonists of human D1 dopamine receptor. HEK293 T-REx D1 cells, calcium flux, agonist mode. activation, % at 2 µM. 360,000 tested, 1% active. AID 504660; in the data active = activation above about 30%; note: 0% is about no effect
#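 Inducible HEK293 T-REx D1 cells, force-coupled to calcium signalling, were plated at 4000 cells/well with tetracycline and held overnight at 30 C. After no-wash calcium dye loading, compound-evoked calcium rise over 180 s flagged agonists.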
# D1 antag = human D1 dopamine receptor antagonism. P21728. HEK293 TREx D1 cells, calcium flux, dopamine EC80; hits give low values. activity change, negative = inhibition, % at 10 µM. 360,000 tested, 3.2% active; in the data active = activity change below about -30%; note: % is set by controls: 0 for no effect and ±100 for the full control effect
#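 Using tetracycline-induced force-coupled D1 Hek293 cells and a calcium dye, signals were followed for 180 s after compound, then for 180 s after EC80 dopamine, to detect inhibitors.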
# TRPV1 potentiator = enhances activation of the human vanilloid receptor TRPV1; potentiation, % at 8.33 µM; 320,000 tested, 0.02% active; TRPV1-expressing cells, Fluo-8 calcium influx, capsaicin EC20 potentiation; Q8NER1; in the data active = potentiation above about 80%; inconclusive = between about 30% and that limit; note: 0% is about no effect
#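 Cells expressing TRPV1 were dye-loaded with Fluo-8 and read kinetically: 10 s baseline, 3 min after compound (agonist portion), then 2 min after EC20 capsaicin (allosteric enhancer portion). Calcium-bound dye fluorescence at 480/520 nm.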
# TRPV1 ag = human TRPV1 agonism | activation, % at 8.33 µM | 320,000 tested, 0.19% active | TRPV1-expressing cells, Fluo-8 calcium influx, agonist mode | AID 540275; in the data active = activation above about 80%; inconclusive = between about 30% and that limit; note: 0% is about no effect
#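 Cells expressing TRPV1 were dye-loaded with Fluo-8 and read kinetically: 10 s baseline, 3 min after compound (agonist portion), then 2 min after EC20 capsaicin (allosteric enhancer portion). Calcium-bound dye fluorescence at 480/520 nm.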
# * = called active by the depositor; ? = inconclusive; / = not tested or not shown; ! = not active in a repeat.
SMILES,D1 potentiator,D1 ag,D1 antag,TRPV1 potentiator,TRPV1 ag
Nc1nc(-c2ccc(Cl)cc2)nc(-c2ccc(Cl)cc2)n1,-3,1,-35*,13,-1
O=[N+]([O-])c1c(Nc2ccc(O)cc2)cc(Cl)c2nonc12,-4,3,-42*,-9,-4
Cc1ccc(Cl)cc1NC(=O)Cn1c(=O)n(CCC(=O)NCc2ccc3c(c2)OCO3)c(=O)c2sccc21,1,4,-17,/,/
N#Cc1nc(Nc2ccc(F)cc2)nc(NC2CCCC2)n1,-7,10,-9,/,/
O=C(CCCSc1nc2ccccc2[nH]1)NC1CCCCC1,-2,2,6,2,?
CCOc1ccc(CNC(=O)CN2N=C(c3ccccc3)CCC2=O)cc1OC,-1,-3,14,/,/
Cc1ccccc1C(=O)N=c1ccn(-c2nc3ccccc3nc2NS(=O)(=O)c2ccccc2)cc1,-7,39*,0,-6,-2
CC1CC(C)CN(C(=O)c2cc(S(=O)(=O)N3CCCCC3)ccc2Cl)C1 (stereo unspecified),-4,1,18,-13,104*
CC(C)C(=O)N1CCN(c2ccc(NC(=O)c3ccco3)cc2Cl)CC1,/,12,4,-11,-1
CCOC(=O)C1CCN(C(=O)Cn2nc(C)n3c(cc4sccc43)c2=O)CC1,-6,1,-42*,/,/
COc1ccc(C)cc1NC(=O)C(Cc1ccccc1)NS(=O)(=O)c1cccs1 (stereo unspecified),-2,0,15,/,/
COc1cccc(NC(=O)CN(C)C(C)C(=O)Nc2ccc(S(=O)(=O)N3CCCC3)cc2)c1 (stereo unspecified),13,4,-34*,-15,19
CC1=C(c2ccc(C)c(C)c2)S(=O)(=O)N=C1N1CCC(C(=O)NC(C)c2ccccc2)CC1 (stereo unspecified),-6,2,-75*,/,/
Cc1nnsc1C(=O)N/N=C/c1ccccc1,-4,7,-4,21,-3
CCCc1ccc(Oc2cn[nH]c2-c2ccc(O)c(C)c2O)cc1,-11,33*,-17,20,-5
Cc1ccc2[nH]c3c(NCc4ccccc4)ncnc3c2c1,-8,40*,-51*,12,0
O=C(c1ccc(CS(=O)(=O)c2ccc(Br)cc2)o1)N1CCCCCC1,/,33*,-24,-2,19
N#C/C(=C\c1cccnc1)C(=O)Nc1cccc(Cl)c1,-2,7,-7,11,2
O=C(Nc1ccccc1)NC1CS(=O)(=O)CC1O (stereo unspecified),-9,2,-41*,-12,0
CSc1ccc(CCNC(=O)c2csc3c2CCCCC3)cc1,-1,12,-38*,/,/
O=c1c2oc3ccccc3c2n(Cc2ccccc2F)c(=O)n1Cc1ccccc1,0,3,3,/,/
O=[N+]([O-])c1ccc(NC(=S)N2CCN(c3ccc(F)cc3)CC2)cc1,-10,4,19,0,12
CCOc1ccc(CCNC(=O)C(CC)n2nc(C)c3c(C)n(-c4ccccc4)nc3c2=O)cc1 (stereo unspecified),0,1,-4,/,/
CCOc1ccc(NC(=O)c2c[nH]n3c(=O)cc(C4CCN(C(=O)OC(C)(C)C)CC4)nc23)cc1,-3,2,-32*,-14,8
COc1ccccc1Nc1nn2c(=O)c3ccc(C(=O)N4CCCCC4)cc3nc2s1,-4,1,-43*!,-6,0
SMILES,D1 potentiator,D1 ag,D1 antag,TRPV1 potentiator,TRPV1 ag
Cc1ccc(-n2c(-c3cccc(C)c3)nc3c(cnn3-c3ccccc3)c2=O)cc1,-2,4,5,/,/
C=CCn1c(-c2cccs2)nc2ccccc21,-11,0,-52*,?,-5
Cc1ccc(C(CNC(=O)Nc2ccc(Cl)cc2)N2CCN(C)CC2)cc1 (stereo unspecified),-14,6,-44*,10,1
COc1cccc(NC(=O)C2=C(C)C(=O)OC23CCN(C(C)=O)CC3)c1,1,-1,1,/,/
Cc1cc(C)c(NC(=O)C(C)n2nc(C)c3sc4ccccc4c3c2=O)c(C)c1 (stereo unspecified),-3,0,-23,/,/
O=C(NCCS(=O)(=O)N1CCN(c2ccccc2)CC1)C(c1ccccc1)c1ccccc1,3,1,-22,/,/
O=Cc1cc([N+](=O)[O-])ccc1N1CCOCC1,14,2,-39*,28,1
COc1cc(CNC(C)C)c(Br)cc1OC1CCCC1,-10,8,-49*,-4,0
COc1ccc(-c2nc(CSCC(=O)N3CCN(c4ccccc4)CC3)c(C)o2)cc1,-5,10,-8,/,/
CCOC(=O)c1ccccc1Nc1cc(C)nc2nc(-c3ccco3)nn12,2,74*,-32*,-8,?
CCCOc1ccc(C2c3c(oc4ccc(F)cc4c3=O)C(=O)N2CCc2ccc(OC)cc2)cc1 (stereo unspecified),1,-1,5,/,/
CCC(=O)Nc1cccc(NC(=O)c2ccc(C)cc2Cl)c1,-4,0,-46*,-2,5
O=C1CCCN1CCCNc1ncnc2c1cnn2-c1ccc(Cl)cc1,-1,8,-13,4,-2
COc1ccc(OC)c(NC(=O)CS(=O)(=O)Cc2nc(-c3ccc(C)cc3)oc2C)c1,1,0,3,/,/
CN(Cc1ccc(OC(F)F)cc1)C(=O)c1ccc(S(=O)(=O)N(C)c2ccccc2)cc1,-6,9,-40*,-20,22
CC(C)Nc1nc(Oc2cccc(Cl)c2Cl)cc(C(F)(F)F)n1,-8,14,-32*,7,1
CCOC(=O)CN1C(=O)N(c2ccc(C)c(C)c2)S(=O)(=O)c2ccccc21,-3,-1,-2,/,/
O=C(NCC(c1cccnc1)N1CCc2ccccc2C1)C(=O)Nc1ccccc1 (stereo unspecified),1,0,-11,/,/
O=C(Cn1cc(S(=O)(=O)Cc2ccc(F)cc2)c2ccccc21)NCc1ccccc1Cl,1,36*,-22,/,/
C=CCN1C=CC(=CC=C(C#N)C#N)C=C1,-10,96*,-16,0,29
O=C(N/N=C/c1cc(Br)cc(Br)c1O)c1ccncc1,14,54*,-4,2,24
CCCCn1cc(S(=O)(=O)c2ccc(Cl)cc2)c(=O)c2cc(F)c(N3CCCCC3)cc21,1,0,7,/,/
N#Cc1ccc(NC(=O)COCc2cc(-c3ccc4c(c3)OCO4)on2)cc1,-2,5,-40*,/,/
O=C(C1=C[C@H](c2ccc3c(c2)OCO3)C[C@H](OCCCCO)O1)N1CCOCC1,5,6,34,-27,9
CC(=O)c1ccc(NC(=O)CSc2cn(CC(=O)N3CCCCC3)c3ccccc23)cc1,-5,8,-22,/,/
CC(=O)c1cccc(NC(=O)C(CC(C)C)NS(=O)(=O)c2ccc3c(c2)CCN3C(C)=O)c1 (stereo unspecified),4,1,0,/,/
Cc1ccc(CNC(=O)C2CCN(S(=O)(=O)c3ccc4c(c3)oc(=O)n4C)CC2)cc1,-2,-1,-5,/,/
CC(=O)N1CCN(C(=S)NC(=O)c2ccc(S(=O)(=O)N3CCOCC3)cc2)CC1,-7,3,-31*,-6,7
